Consider 1 compound from ChEMBL document CHEMBL2218924, “A broad activity screen in support of a chemogenomic map for kinase signalling research and drug discovery” (Biochem J, 2013).

Experiment [1] concerns the target T1, Mitogen-activated protein kinase kinase kinase 7 (Homo sapiens) (UniProt O43318).
T1 sequence (whole entry): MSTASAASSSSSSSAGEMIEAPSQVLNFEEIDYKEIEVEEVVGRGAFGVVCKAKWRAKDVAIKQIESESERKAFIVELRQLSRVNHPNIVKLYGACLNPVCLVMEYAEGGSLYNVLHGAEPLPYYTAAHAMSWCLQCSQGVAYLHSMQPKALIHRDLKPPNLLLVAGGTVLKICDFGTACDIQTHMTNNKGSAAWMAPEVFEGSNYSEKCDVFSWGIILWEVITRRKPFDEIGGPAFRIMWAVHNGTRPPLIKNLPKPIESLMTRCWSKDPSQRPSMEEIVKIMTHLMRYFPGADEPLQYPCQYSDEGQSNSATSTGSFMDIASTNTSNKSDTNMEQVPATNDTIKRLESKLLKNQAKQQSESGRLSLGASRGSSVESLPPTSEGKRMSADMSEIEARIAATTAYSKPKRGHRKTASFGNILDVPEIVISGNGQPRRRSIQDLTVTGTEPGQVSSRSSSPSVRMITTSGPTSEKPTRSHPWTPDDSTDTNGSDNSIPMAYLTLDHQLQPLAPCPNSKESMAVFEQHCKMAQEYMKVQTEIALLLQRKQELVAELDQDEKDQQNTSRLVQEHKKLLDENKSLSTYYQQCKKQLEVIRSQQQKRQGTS
The following applies: at 1 µM.

Experiment [2] deals with T1, Mitogen-activated protein kinase kinase kinase 7 (Homo sapiens). The following applies: at 10 µM.
The target of experiment [3] is T2, Serine/threonine-protein kinase TAO1 (Homo sapiens) (UniProt Q7L7X3).
T2 sequence (whole entry): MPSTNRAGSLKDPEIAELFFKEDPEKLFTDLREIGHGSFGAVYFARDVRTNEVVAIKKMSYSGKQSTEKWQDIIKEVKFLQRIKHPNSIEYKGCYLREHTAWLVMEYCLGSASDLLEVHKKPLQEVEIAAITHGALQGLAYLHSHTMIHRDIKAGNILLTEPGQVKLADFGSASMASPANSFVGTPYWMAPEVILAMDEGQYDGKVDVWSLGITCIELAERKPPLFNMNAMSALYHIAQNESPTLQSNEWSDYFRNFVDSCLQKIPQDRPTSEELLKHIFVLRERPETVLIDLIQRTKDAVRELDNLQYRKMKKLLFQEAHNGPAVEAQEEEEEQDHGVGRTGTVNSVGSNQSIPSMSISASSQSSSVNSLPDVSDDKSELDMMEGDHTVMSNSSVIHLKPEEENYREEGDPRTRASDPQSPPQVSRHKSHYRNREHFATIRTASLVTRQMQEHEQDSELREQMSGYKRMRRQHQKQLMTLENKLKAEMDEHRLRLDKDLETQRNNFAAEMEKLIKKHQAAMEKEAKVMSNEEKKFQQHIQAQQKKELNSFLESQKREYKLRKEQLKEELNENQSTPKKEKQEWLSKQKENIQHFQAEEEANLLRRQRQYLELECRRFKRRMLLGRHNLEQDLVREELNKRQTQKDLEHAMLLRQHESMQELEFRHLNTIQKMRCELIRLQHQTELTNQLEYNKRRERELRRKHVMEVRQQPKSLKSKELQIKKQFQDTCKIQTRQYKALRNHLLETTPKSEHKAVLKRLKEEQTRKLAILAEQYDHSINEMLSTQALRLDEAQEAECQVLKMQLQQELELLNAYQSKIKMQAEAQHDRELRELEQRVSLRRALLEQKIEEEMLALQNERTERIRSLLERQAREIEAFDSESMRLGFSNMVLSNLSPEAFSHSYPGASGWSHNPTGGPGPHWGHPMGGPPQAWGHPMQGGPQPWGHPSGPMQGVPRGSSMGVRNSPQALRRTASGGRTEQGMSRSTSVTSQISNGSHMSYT
The following applies: at 10 µM.

The target of experiment [4] is T3, Serine/threonine-protein kinase TAO2 (Homo sapiens) (UniProt Q9UL54).
T3 sequence (whole entry): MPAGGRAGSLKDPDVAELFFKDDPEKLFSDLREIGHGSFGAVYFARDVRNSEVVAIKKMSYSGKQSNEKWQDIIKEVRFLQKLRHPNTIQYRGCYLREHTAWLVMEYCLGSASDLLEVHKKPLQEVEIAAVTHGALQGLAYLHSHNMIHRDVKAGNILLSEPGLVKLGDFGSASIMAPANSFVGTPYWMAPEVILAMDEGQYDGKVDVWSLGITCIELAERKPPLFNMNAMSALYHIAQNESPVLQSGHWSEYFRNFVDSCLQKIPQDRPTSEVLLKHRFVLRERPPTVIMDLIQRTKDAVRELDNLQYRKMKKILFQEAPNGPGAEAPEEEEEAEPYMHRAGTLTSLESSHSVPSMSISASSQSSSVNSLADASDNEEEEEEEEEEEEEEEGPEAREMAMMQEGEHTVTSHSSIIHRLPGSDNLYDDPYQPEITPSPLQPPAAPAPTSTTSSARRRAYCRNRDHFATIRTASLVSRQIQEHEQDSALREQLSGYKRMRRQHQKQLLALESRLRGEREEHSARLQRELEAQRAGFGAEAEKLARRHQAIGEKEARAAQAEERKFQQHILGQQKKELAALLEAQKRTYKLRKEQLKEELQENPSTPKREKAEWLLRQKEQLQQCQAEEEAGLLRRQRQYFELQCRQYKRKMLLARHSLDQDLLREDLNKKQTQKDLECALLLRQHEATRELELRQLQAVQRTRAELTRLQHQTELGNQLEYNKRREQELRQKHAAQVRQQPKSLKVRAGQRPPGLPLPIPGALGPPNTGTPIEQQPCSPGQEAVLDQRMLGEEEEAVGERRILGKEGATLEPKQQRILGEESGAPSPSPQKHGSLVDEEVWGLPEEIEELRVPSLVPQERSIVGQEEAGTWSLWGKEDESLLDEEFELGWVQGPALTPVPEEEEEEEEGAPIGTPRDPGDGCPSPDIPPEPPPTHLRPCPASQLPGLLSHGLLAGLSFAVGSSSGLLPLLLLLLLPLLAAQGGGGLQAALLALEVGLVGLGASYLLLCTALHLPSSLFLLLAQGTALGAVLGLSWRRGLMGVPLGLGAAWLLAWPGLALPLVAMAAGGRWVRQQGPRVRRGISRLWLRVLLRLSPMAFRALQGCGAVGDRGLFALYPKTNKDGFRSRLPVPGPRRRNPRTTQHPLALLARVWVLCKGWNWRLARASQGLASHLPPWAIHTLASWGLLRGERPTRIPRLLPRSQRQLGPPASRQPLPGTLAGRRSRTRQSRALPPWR
Particulars: at 1 µM.

Experiment [5] addresses T3, Serine/threonine-protein kinase TAO2 (Homo sapiens). The following applies: at 10 µM.
For experiment [6], the target named is T4, Serine/threonine-protein kinase TBK1 (Homo sapiens) (UniProt Q9UHD2).
T4 sequence (whole entry): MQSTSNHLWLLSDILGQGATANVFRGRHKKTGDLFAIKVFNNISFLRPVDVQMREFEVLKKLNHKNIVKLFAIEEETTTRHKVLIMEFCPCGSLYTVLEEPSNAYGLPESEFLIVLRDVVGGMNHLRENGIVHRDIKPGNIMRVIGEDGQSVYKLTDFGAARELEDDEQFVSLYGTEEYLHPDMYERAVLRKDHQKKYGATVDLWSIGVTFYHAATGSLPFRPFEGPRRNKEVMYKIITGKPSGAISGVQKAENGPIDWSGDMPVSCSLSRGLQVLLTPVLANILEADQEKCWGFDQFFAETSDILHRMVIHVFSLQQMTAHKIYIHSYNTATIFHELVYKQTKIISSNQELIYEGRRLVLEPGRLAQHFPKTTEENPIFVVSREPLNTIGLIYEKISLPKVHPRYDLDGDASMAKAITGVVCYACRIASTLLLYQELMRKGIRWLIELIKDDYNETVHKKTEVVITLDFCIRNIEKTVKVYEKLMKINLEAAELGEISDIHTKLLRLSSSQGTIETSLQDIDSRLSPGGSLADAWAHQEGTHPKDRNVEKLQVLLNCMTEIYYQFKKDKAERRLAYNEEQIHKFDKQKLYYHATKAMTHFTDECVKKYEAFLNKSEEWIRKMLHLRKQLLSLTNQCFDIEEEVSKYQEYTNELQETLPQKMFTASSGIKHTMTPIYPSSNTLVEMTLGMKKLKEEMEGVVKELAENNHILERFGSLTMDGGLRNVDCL
The following applies: at 1 µM.

Experiment [7] deals with T4, Serine/threonine-protein kinase TBK1 (Homo sapiens). Particulars: at 10 µM.
The target in experiment [8] is T5, TGF-beta receptor type-1 (Homo sapiens) (UniProt P36897).
T5 sequence (whole entry): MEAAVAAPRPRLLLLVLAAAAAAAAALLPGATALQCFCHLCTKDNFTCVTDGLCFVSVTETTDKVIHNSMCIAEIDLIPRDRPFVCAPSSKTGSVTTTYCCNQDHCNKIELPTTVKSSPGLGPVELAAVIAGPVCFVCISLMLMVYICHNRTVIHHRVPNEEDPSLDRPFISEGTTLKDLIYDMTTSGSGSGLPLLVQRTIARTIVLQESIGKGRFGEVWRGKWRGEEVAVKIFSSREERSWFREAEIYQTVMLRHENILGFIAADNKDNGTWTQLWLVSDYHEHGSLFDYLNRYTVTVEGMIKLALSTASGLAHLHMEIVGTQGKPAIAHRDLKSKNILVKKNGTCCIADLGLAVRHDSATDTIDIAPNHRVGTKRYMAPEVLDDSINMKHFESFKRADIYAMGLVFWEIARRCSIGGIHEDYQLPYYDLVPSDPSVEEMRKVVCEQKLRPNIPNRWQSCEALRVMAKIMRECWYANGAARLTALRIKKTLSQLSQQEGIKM
Particulars: at 1 µM.

Experiment [9] deals with T5, TGF-beta receptor type-1 (Homo sapiens). The following applies: at 10 µM.
Experiment [10] concerns the target T6, Inhibitor of nuclear factor kappa-B kinase subunit alpha (Homo sapiens) (UniProt O15111).
T6 sequence (whole entry): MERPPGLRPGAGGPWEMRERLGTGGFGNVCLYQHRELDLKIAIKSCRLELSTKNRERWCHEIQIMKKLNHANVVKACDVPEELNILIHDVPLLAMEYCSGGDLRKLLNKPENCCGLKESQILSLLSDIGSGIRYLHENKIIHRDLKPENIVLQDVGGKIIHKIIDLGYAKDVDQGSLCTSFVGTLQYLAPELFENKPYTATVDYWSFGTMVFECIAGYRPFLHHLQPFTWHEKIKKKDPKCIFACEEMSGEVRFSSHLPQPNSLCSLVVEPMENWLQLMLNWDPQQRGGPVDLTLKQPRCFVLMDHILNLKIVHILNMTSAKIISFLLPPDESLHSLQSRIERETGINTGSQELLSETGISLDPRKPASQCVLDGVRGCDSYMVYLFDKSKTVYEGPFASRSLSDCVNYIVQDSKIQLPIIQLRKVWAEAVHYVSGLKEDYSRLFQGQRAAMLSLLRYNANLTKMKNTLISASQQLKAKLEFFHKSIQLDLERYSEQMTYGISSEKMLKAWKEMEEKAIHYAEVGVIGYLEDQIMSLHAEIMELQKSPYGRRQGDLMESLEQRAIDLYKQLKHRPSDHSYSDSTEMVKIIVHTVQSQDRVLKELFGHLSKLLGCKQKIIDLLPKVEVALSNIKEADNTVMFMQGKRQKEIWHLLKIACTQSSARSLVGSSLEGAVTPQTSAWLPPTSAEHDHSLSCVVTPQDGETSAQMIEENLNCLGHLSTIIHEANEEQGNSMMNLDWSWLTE
Particulars: at 1 µM.

For experiment [11], the target named is T6, Inhibitor of nuclear factor kappa-B kinase subunit alpha (Homo sapiens). The following applies: at 10 µM.
Experiment [12] deals with T7, Inhibitor of nuclear factor kappa-B kinase subunit beta (Homo sapiens) (UniProt O14920).
T7 sequence (whole entry): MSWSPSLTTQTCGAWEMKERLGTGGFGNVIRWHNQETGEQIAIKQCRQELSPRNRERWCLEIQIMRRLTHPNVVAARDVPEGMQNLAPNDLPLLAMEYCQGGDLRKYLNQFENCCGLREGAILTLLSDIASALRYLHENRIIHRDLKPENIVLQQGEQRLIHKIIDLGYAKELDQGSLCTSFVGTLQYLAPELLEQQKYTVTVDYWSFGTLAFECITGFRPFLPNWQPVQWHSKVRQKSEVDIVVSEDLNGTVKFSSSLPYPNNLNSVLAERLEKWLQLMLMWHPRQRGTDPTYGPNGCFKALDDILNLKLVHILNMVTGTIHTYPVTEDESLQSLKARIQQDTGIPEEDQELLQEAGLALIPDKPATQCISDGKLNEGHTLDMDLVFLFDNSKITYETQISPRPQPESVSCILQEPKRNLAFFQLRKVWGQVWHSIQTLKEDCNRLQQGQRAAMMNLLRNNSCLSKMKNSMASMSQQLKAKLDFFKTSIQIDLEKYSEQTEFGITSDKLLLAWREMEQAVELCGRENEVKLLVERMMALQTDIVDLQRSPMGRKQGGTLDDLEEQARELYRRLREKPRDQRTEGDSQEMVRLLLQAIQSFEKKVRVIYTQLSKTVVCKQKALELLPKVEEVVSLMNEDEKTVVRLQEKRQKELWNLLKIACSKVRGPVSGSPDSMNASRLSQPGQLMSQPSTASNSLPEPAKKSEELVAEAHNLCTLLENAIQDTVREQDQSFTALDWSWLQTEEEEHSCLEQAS
Particulars: at 1 µM.

Experiment [13] deals with T7, Inhibitor of nuclear factor kappa-B kinase subunit beta (Homo sapiens). Particulars: at 10 µM.

Each structure is given as a SMILES string.

As for `Nc1n[nH]c2nc3ccccc3nc12`, the residual activity in experiment [1] turned out to be 91%; in experiment [2] it was 74%; in experiment [3], 75%; in experiment [4], 93%; in experiment [5], 85%; in [6], 78%. The residual activity amounted to 63% in experiment [7]; 91% in [8]; 82% in experiment [9]; 93% in experiment [10]; 69% in experiment [11]; 122% in experiment [12]. Moreover, in experiment [13], the residual activity stood at 90%.
